“And” between values parts separate entries of the source, which are not always exact repeats. Identical values can stand only once. Unmarked numbers belong to inactive results. Records with an inconclusive call do not appear. A call without a number means that no potency is given here. The source made the active and inactive calls. Unless noted, calls come from the whole dose curve; as a rule, active = well fitted curve in the direction sought with a large enough effect in the repeat runs; inconclusive = weak or mixed curves; inactive = no such curve, though single readings can be large; an effect the other way counts as inactive or inconclusive.
Columns and labels:
[1] = qHTS assay to identify small molecule agonists of the estrogen receptor alpha (ER-alpha) signaling pathway in the presence of an antagonist - cell viability counter screen (AID 1259386);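 note: cells exposed to compounds for 22 h at 37 °C before the viability read; nearly all actives have a fitted effect of over 30% in size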; note: potency is the fitted concentration of half-maximal effect
How it was run: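 VM7Luc4E2 cells (endogenous full-length ER-alpha, 4×ERE-luciferase) were held 5 days in phenol red-free medium with 10% charcoal-stripped FBS, plated, then given 10.0nM ICI-182,780 and compounds at 15 concentrations for 22hr at 37C; viability read by CellTiter-Fluor fluorescence.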

[2] = qHTS assay to identify small molecule antagonists of the progesterone receptor (PR) signaling pathway - cell viability counter screen (AID 1346798); note: nearly all actives have a fitted effect of over 50% in size; note: potency is the fitted concentration of half-maximal effect
How it was run: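 PR-UAS-bla HEK293T cells, 3,000/well in 2% charcoal-stripped FBS medium, dosed with compounds plus R5020 agonist and incubated 16 h at 37C. Viability then measured in the same wells by CellTiter-Glo luminescence after 30 min at RT.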

[3] = qHTS assay to identify small molecule agonists of the progesterone receptor (PR) signaling pathway - cell viability counter screen (AID 1346799; calls by dose curve; note: nearly all actives have a fitted effect of over 45% in size; note: potency is the fitted concentration of half-maximal effect)
How it was run: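 Counter screen in the PR-UAS-bla HEK293T wells (2% charcoal-stripped FBS, 16 h compound exposure at 37 C) after the bla read. CellTiter-Glo added, 30 min at room temperature, luminescence read as cell viability.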

[4] = qHTS assay to identify small molecule antagonists of the TGF-beta/Smad signaling pathway - cell viability counter screen (AID 1346824); note: nearly all actives have a fitted effect of over 50% in size; note: potency is the fitted concentration of half-maximal effect
How it was run: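 Cytotoxicity counter-screen run in the same wells as the beta-lactamase Smad reporter read: CellTiter-Glo luminescence after 30 min at room temperature. HEK 293T SBE-bla cells had 5 hr compound exposure at 37 C with TGF-beta1 (0.25 ng/mL stock).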

[5] = qHTS assay to identify small molecule agonists of the TGF-beta/Smad signaling pathway - cell viability counter screen (AID 1346829); note: top concentration of the series differs between compounds; nearly all actives have a fitted effect of over 45% in size
How it was run: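 In parallel with the Smad reporter read, viability of HEK 293T cells stably carrying SBE-bla is quantified by ATP luminescence following 5 hr compound treatment.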

[6] = qHTS assay to identify small molecule agonists of the TGF-beta/Smad signaling pathway (AID 1346859; active = well fitted activation curve with a large enough effect in the signal ratio in the repeat runs, not every such curve was filed as active; the % refers to the signal ratio; note: series mostly up to about 77 µM)
How it was run: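 SBE-bla HEK293T cells plated overnight, then compound exposure for 5 h at 37 C. Beta-lactamase reporter read with LiveBLAzer B/G FRET substrate after 2 h at room temperature, fluorescence at 405 nm excitation, 460/530 nm emission.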

[7] = biological target: Thyrotropin-releasing hormone receptor (Homo sapiens) (UniProt P34981); test: qHTS assay to identify small molecule agonists of the thyrotropin-releasing hormone receptor (TRHR) signaling pathway (AID 1346891; calls by dose curve; note: series mostly up to about 58 µM)
How it was run: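 HEK293 cells expressing TRHR plated 18 h at 37 C/5% CO2, calcium dye-loaded 2 h at 37 C, then compound added (agonist mode); kinetic calcium fluorescence read 3 min at 1 s intervals; 15 concentrations in triplicate.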

[8] = Human pregnane X receptor (PXR) small molecule agonists, qHTS cell viability counter screen (AID 1346977); note: nearly all actives have a fitted effect of over 50% in size; note: potency is the fitted concentration of half-maximal effect
How it was run: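 PXR-Luc HepG2 cells (2,000/well, 5% charcoal-stripped FBS) preincubated 5 hr, then exposed to compounds 24 hr at 37 C. Viability read in the same wells by CellTiter-Fluor fluorescence, reagent added at 23 hr, 1 hr incubation.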

[9] = Caspase-3/7 induction in HepG2 cells by small molecules, qHTS assay (AID 1346978); note: nearly all actives have a fitted effect of over 15% in size
How it was run: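 Caspase-3/7 induction was measured by Caspase-Glo 3/7 luminescence (30 min, room temperature) after a 17 hr compound exposure of wild-type HepG2 cells seeded at 2,000 per well and pre-incubated 5 hr.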

[10] = Caspase-3/7 induction in CHO-K1 cells by small molecules, qHTS cell viability counter screen (AID 1346979); note: nearly all actives have a fitted effect of over 35% in size; note: potency is the fitted concentration of half-maximal effect
How it was run: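 Wild-type CHO-K1 cells (1,500/well) treated with compound after 5 h plating; after 16 h at 37C, viability read as CellTiter-Fluor fluorescence following 1 h reagent incubation, in the same wells as the caspase read.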

[11] = Caspase-3/7 induction in CHO-K1 cells by small molecules, qHTS assay (AID 1346980); note: nearly all actives have a fitted effect of over 15% in size
How it was run: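 Luminescent Caspase-Glo 3/7 read (30min, room temperature) quantified apoptosis induction. Cells were wild-type CHO-K1, treated with compound for 17hr at 37 C and 5% CO2.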

[12] = Caspase-3/7 induction in HepG2 cells by small molecules, qHTS cell viability counter screen (AID 1346981); note: nearly all actives have a fitted effect of over 30% in size; note: potency is the fitted concentration of half-maximal effect
How it was run: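 Wild-type HepG2 cells (2,000/well) were allowed to settle for 5 hr at 37 C, 5% CO2, then dosed with compounds in DMSO by pin transfer. After 16 hr at 37 C, CellTiter-Fluor was added and fluorescence read 1 hr later.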

[13] = biological target: Nuclear receptor subfamily 1 group I member 2 (Homo sapiens) (UniProt O75469); test: Human pregnane X receptor (PXR) small molecule agonists, qHTS assay (AID 1346982); note: nearly all actives have a fitted effect of over 35% in size; note: potency is the fitted concentration of half-maximal effect
How it was run: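 PXR-Luc HepG2 cells (CYP3A4 promoter-driven luciferase) were seeded in medium with 5% charcoal-stripped FBS, left 5 hr at 37 C, then exposed to compounds in DMSO for 24 hr. Luminescence was read after ONE-Glo addition.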

[14] = biological target: Acetylcholinesterase (Homo sapiens) (UniProt P22303); test: Acetylcholinesterase (AChE) small molecule antagonists: colormetric cell-based qHTS assay (AID 1347395; calls by dose curve; note: nearly all actives have a fitted effect of over 30% in size)
How it was run: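 SH-SY5Y cells attached overnight, exposed to compound 30 min at 37 C, then given DTNB/acetylthiocholine; after 90 min at 37 C, colorimetric thiocholine read gives cellular AChE activity.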

[15] = biological target: Thyrotropin-releasing hormone receptor (Homo sapiens) (UniProt P34981); test: qHTS assay to identify small molecule antagonists of the thyrotropin-releasing hormone receptor (TRHR) signaling pathway (AID 1346877; active = well fitted inhibition curve with a large enough effect in the repeat runs, not every such curve was filed as active; note: series mostly up to about 51 µM)
How it was run: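 TRHR-expressing HEK293 cells were seeded, cultured 18 h at 37 °C, then loaded with calcium dye for 2 h. Compounds were pre-incubated 5 min at room temperature before 1 nM TRH (final) was added, and kinetic fluorescence was recorded for 3 min.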

[16] = biological target: Progesterone receptor (Homo sapiens) (UniProt P06401); test: qHTS assay to identify small molecule agonists of the progesterone receptor (PR) signaling pathway (AID 1346784; calls by dose curve; note: nearly all actives have a fitted effect of over 30% in size)
How it was run: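 PR-UAS-bla HEK 293T cells (beta-lactamase reporter under UAS) in 2% charcoal-stripped FBS, dosed with 23 nL compound after 6 hr, incubated 16hr at 37C. LiveBLAzer B/G FRET substrate added, fluorescence read after 2 hours.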

[17] = biological target: Nuclear receptor subfamily 1 group I member 2 (Rattus norvegicus) (UniProt Q9R1A7); test: Rat pregnane X receptor (rPXR) activation by small molecules, qHTS assay (AID 1346983); conditions: rPXR luciferase reporter cells, One-Glo luminescence, 24 h; stronger effect = higher value; note: nearly all actives have a fitted effect of over 20% in size
How it was run: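 Luminescent readout (One-Glo luciferase, 30 min room temperature) followed 24 hr compound treatment at 37 C of rPXR cells plated 2,000 per well and preincubated 5hr; qHTS format with compounds delivered in DMSO.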

[18] = biological target: Nuclear receptor subfamily 1 group I member 2 (Homo sapiens) (UniProt O75469); test: CYP3A4 induction through human pregnane X receptor (PXR) by small molecules, qHTS assay (AID 1346984); note: nearly all actives have a fitted effect of over 40% in size
How it was run: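 DPX-2 cells (HepG2 co-transfected with PXR and CYP3A4 promoter-luciferase) treated with compounds 24 h at 37C; luciferin-IPA CYP3A4 substrate 3uM final added for 3 h, then One-Glo; luminescence read. qHTS format.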

[19] = biological target: Nuclear receptor subfamily 1 group I member 2 (Homo sapiens) (UniProt O75469); test: Human pregnane X receptor (PXR) activation by small molecules, qHTS assay (AID 1346985); note: nearly all actives have a fitted effect of over 40% in size
How it was run: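 DPX-2 cells (HepG2 co-transfected with a PXR response element and a CYP3A4-promoter luciferase construct) were seeded at 2,000 per well, rested 5 hr at 37C, then exposed to DMSO-dissolved compounds for 24 hr. Activation was read as luciferase luminescence.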

[20] = biological target: Progesterone receptor (Homo sapiens) (UniProt P06401); test: qHTS assay to identify small molecule antagonists of the progesterone receptor (PR) signaling pathway (AID 1346795; active = well fitted inhibition curve with a large enough effect in the signal ratio in the repeat runs, not every such curve was filed as active; the % refers to the signal ratio; note: potency is the fitted concentration of half-maximal effect)
How it was run: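 PR-UAS-bla HEK293T cells with beta-lactamase reporter under UAS control, in 2% charcoal-stripped FBS, treated with compounds plus 1 nM promegestone (R5020, final) for 16 hr at 37C. Read-out: FRET beta-lactamase substrate fluorescence after 2 hr at room temperature.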

Nuclear receptor subfamily 1 group I member 2 (Homo sapiens), sequence (O75469 whole entry, looked up): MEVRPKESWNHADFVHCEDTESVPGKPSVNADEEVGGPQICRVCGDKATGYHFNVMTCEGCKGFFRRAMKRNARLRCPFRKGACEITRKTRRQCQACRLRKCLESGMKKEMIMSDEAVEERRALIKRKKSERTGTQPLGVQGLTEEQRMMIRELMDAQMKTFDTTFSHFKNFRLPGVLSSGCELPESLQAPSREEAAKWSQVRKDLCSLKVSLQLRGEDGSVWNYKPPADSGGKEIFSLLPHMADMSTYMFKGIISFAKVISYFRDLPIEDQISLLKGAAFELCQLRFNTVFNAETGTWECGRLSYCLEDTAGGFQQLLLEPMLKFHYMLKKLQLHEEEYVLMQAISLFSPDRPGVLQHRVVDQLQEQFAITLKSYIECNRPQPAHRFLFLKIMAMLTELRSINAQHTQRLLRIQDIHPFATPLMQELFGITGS
Acetylcholinesterase (Homo sapiens), sequence (P22303 whole entry, looked up): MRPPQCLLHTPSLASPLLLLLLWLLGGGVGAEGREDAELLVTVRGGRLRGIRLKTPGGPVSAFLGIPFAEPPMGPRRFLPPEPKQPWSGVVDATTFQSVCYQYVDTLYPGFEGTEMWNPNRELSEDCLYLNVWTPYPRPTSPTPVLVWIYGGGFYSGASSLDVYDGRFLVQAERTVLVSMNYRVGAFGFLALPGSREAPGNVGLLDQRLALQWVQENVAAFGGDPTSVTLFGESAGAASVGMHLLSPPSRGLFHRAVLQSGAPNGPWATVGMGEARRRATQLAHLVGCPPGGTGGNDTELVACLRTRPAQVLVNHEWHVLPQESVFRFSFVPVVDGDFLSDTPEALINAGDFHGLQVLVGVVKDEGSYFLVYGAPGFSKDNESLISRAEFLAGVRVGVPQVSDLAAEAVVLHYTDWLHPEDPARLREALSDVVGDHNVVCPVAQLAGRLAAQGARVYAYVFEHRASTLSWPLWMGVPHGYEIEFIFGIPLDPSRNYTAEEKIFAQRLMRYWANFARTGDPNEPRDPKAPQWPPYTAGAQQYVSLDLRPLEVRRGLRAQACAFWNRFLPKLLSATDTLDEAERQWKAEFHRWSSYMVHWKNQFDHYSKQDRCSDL
Thyrotropin-releasing hormone receptor (Homo sapiens), sequence (P34981 whole entry, looked up): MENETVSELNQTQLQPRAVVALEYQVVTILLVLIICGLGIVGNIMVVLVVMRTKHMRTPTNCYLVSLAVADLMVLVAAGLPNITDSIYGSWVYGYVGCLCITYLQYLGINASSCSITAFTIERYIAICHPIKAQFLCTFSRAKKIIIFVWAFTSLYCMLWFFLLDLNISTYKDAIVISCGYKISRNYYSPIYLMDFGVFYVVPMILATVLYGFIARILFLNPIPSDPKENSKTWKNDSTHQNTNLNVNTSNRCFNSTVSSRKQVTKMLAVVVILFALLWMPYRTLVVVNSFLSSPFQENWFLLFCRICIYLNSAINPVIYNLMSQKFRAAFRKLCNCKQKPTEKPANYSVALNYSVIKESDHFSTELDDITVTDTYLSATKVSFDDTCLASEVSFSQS
Progesterone receptor (Homo sapiens), sequence (P06401 whole entry, looked up): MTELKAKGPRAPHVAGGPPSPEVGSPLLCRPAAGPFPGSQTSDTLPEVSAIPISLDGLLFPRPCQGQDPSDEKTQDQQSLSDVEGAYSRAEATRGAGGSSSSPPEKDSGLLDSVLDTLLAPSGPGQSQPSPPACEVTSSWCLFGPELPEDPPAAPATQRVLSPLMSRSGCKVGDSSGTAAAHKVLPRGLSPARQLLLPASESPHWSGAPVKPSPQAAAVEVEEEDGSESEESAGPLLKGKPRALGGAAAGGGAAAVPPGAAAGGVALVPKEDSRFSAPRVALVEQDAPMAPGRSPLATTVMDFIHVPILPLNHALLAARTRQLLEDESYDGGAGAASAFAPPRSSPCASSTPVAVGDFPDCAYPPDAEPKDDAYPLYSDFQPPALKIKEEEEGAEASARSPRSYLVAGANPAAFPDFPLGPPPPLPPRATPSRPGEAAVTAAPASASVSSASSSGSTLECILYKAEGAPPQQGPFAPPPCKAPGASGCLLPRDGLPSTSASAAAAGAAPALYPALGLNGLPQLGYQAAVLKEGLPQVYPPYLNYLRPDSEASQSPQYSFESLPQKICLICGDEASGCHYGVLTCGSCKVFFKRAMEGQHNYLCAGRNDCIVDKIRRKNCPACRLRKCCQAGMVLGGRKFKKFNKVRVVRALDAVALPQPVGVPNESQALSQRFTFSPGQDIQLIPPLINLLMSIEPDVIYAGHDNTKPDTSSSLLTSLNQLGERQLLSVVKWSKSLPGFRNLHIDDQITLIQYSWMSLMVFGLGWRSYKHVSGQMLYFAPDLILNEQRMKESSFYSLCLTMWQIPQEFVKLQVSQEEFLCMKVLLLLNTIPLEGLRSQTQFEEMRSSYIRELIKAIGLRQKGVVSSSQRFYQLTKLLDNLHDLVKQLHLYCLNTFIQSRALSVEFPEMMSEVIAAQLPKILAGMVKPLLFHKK
Nuclear receptor subfamily 1 group I member 2 (Rattus norvegicus), sequence (Q9R1A7 whole entry, looked up): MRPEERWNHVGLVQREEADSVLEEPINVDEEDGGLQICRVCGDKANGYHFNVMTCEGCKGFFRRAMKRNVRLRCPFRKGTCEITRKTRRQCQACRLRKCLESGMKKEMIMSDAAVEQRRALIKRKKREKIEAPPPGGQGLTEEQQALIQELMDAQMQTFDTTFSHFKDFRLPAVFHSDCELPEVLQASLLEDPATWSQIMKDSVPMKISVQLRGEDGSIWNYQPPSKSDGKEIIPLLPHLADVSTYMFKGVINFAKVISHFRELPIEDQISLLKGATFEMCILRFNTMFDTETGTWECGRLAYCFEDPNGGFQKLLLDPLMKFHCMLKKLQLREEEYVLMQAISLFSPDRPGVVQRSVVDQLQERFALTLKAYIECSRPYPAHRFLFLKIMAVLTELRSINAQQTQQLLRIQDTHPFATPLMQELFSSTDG

SMILES | Potency [1] | Potency [2] | Potency [3] | Potency [4] | Potency [5] | outcome [6] | outcome [7] | Potency [8] | Potency [9] | Potency [10] | Potency [11] | Potency [12] | Potency [13] | Potency [14] | Potency [15] | Potency [16] | max activation [17] | outcome [18] | Potency [19] | Potency [20]
CN(C)c1ccc(N=O)cc1 | 68.8 µM (active) and 61.1 µM (active) | 38.7 µM (active) and 48.6 µM (active) | inactive | inactive | inactive | inactive | inactive | 44.7 µM (active) and 27.3 µM (active) | inactive | 7.72 µM (active) and 8.63 µM (active) | inactive | 54.6 µM (active) and 61.1 µM (active) | 21.8 µM (active) and 9.69 µM (active) | inactive | – | – | – | – | – | –
CCNC(=O)NC(=O)/C(C#N)=N/OC | inactive | inactive | inactive | inactive | inactive | inactive | inactive | inactive | inactive | inactive | inactive | inactive | – | inactive | inactive | – | – | – | – | –
O=[N+]([O-])O[C@H]1CO[C@H]2[C@@H]1OC[C@H]2O[N+](=O)[O-] | inactive | – | – | inactive | inactive | inactive | inactive | inactive | inactive | inactive | inactive | inactive | inactive | inactive | – | inactive | -0.141% | inactive | inactive | –
CC(O)CN1CCN(CC(=O)[O-])CCN(CC(=O)[O-])CCN(CC(=O)[O-])CC1.[Gd+3] (configuration not stated) | inactive | inactive | inactive | inactive | inactive | inactive | inactive | inactive | inactive | inactive | inactive | – | inactive | inactive | inactive | – | – | – | – | –
C[CH2][Hg][S]c1ccccc1C(=O)O | 13.7 µM (active) and 21.1 µM (active) | 2.73 µM (active) and 6.68 µM (active) | 1.93 µM (active) and 6.68 µM (active) | 43.6 µM (active) and 19 µM (active) | inactive | – | – | 3.44 µM (active) and 6.68 µM (active) | inactive | 1.72 µM (active) and 1.88 µM (active) | inactive | 12.2 µM (active) and 13.3 µM (active) | – | – | – | – | -14.1% | – | – | 1.54 µM (active) and 3.35 µM (active)
CCCCC1C(=O)NC(=O)N(C2CCCCC2)C1=O (configuration not stated) | inactive | inactive | – | inactive | – | inactive | – | – | inactive | inactive | inactive | inactive | inactive | inactive | – | – | – | – | – | –
COc1cc(CC(C)N)c(OC)cc1Br (configuration not stated) | inactive | – | inactive | inactive | inactive | inactive | inactive | – | inactive | inactive | inactive | inactive | – | inactive | inactive | inactive | – | – | – | –
CCc1ccccc1N | inactive | – | inactive | inactive | inactive | inactive | – | inactive | inactive | inactive | inactive | – | inactive | inactive | – | inactive | – | – | – | –
O=C(O)C(F)(F)C(F)(F)C(F)(F)C(F)(F)C(F)(F)F | – | inactive | inactive | inactive | – | inactive | inactive | inactive | inactive | – | inactive | inactive | inactive | – | – | inactive | – | – | – | inactive

Source: PubChem BioAssay (Tox21)
